Here are results for 17 compounds from PubChem BioAssay AID1491 (National Center for Advancing Translational Sciences (NCATS), 2009).

Inconclusive results are not listed. A number with no mark means an inactive call. Calls of active or inactive are those of the source. Calls come from the whole dose curve; as a rule, active = well fitted inhibition curve with a large enough effect in the main read-out, with a control signal flat; inconclusive = small, poorly fitted or top-dose-only effect, or a change in a side signal; inactive = flat fitted curve, though single readings scatter.
Potency is the fitted concentration of half-maximal effect.

Chain of Neuropeptide S receptor (Homo sapiens) (Q6W5P4 whole entry, looked up): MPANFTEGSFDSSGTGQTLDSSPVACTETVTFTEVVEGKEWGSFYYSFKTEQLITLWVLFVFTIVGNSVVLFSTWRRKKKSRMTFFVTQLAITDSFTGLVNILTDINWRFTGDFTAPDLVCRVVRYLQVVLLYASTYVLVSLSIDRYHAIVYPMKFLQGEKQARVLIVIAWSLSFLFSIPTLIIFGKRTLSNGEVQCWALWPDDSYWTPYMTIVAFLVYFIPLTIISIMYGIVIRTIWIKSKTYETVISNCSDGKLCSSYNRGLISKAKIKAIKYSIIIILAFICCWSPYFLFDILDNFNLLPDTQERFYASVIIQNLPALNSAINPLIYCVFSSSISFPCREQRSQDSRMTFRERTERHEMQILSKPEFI

The experiment concerns the target Neuropeptide S receptor (Homo sapiens) (UniProt Q6W5P4). The experiment can be described thus: Confirmation Concentration-Response Assay for Antagonists of the Neuropeptide S Receptor: cAMP Signal Transduction.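 For activity change, negative = inhibition: 0% = DMSO with NPS and full inhibition = wells lacking NPS.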 As to conditions: CHO-NPSR cells, cAMP TR-FRET, antagonist mode; series mostly up to 22.3 µM; activity change, negative = inhibition: at the top concentration. The gist of the method:
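LANCE TR-FRET cAMP read-out: 665/620 nm emission ratio, with the 620 nm donor channel also reported, after 2 h RT detection. Stably transfected CHO-NPSR cells got compound titrations and 100 nM NPS in stimulation reagent for 60 min at 37C. IC50 came from Hill fits.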
For orientation: In TR-FRET formats the signal depends on donor and acceptor labels being close together.
Take `O=C(N1CCOCC1)C1(c2ccc(Cl)cc2)CCCC1`: the “activity change, negative = inhibition” value was 19.5%.

`Cc1ccc(-n2ncc3c(NCc4ccc5c(c4)OCO5)ncnc32)c(C)c1`: the “activity change, negative = inhibition” value was -21.2%.

Turning to `C=C1C(=O)C=C2CN(C(=O)c3ccccc3)[C@@](Cc3ccc(F)cc3)(C(=O)OC)[C@@H]12`, the Potency is 3.98 µM (active).

Consider `CC(C)(C)OC(=O)Nc1ncnc2c1C(c1ccccc1)c1c(ccc3ccccc13)O2` (configuration not stated), for which the Potency is 3.55 µM (active).

Turning to `CN(C)C(=O)Oc1cccc([N+](C)(C)C)c1`, the “activity change, negative = inhibition” value was -5.44%.

For `CCc1ccc2oc(-c3cc(N)cc(C)c3O)nc2c1`, the “activity change, negative = inhibition” value is 14.2%.

In the case of `O=C(/C(=C/c1ccc(Cl)cc1)c1nc2ccccc2[nH]1)c1cccs1`, the Potency is 8.91 µM (active).

With `COc1ccc(/C=N/n2cncn2)cc1Cn1cc([N+](=O)[O-])cn1`, the “activity change, negative = inhibition” value was 0.869%.

Take `COc1ccc(NC(=O)/C(Cl)=C(/Cl)S(=O)Cc2ccc(C)cc2)cn1` (configuration not stated): the Potency is 2.24 µM (active).

As for `Cc1cccnc1NC(=O)c1c(O)c2cccc3c2n(c1=O)CCC3`, the “activity change, negative = inhibition” value was -5.87%.

As for `N#Cc1cnn(-c2ncnc3sc4c(c23)CCCC4)c1N`, the “activity change, negative = inhibition” value was -16.9%.

On to `COc1ccc2nc(NC(=S)N(C)C)sc2c1`, for which the “activity change, negative = inhibition” value was -7.19%.

For the compound `Cn1c(C(=O)NCCN2CCc3ccccc3C2)cc2c(=O)[nH]c3ccccc3c21`, the “activity change, negative = inhibition” value was 3.7%.

Consider `CCC(C)(C)NC(=O)Cc1ccc(C)cc1`, for which the “activity change, negative = inhibition” value was 11.3%.

As to `NC(=O)OCC(COC(N)=O)c1ccccc1`, the “activity change, negative = inhibition” value is -6.16%.

For `CCO[C@@H]1OC(C(=O)NCc2nc3ccccc3[nH]2)=C[C@H](c2ccc(C(F)(F)F)cc2)[C@H]1CCCO`, the “activity change, negative = inhibition” value was -6.49%.

As for `O=C(/C=C/c1ccco1)NC(=S)Nc1nc(-c2ccc3ccccc3c2)cs1`, the Potency is 3.98 µM (active).
